Bioassay records (PubChem BioAssay)
In the library only some 21% were active in any assay of this set; here they are far more common.
Pf growth 96h: inhibits malaria parasite growth, 96 h; P. falciparum luciferase reporter growth, 96 h; Potency, µM (top dose mostly 28.7 µM), most hits filed as inhibitors; 320,000 compounds, 6.9% hits; active = well fitted inhibition curve with a large enough effect; inconclusive = small, poorly fitted or top-dose-only effect, or another doubt; inactive = no such curve, though single readings can be large or run the other way
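Two parasite generations (96 h, 37 C, 5% CO2) of compound exposure in infected erythrocytes (0.05% parasitemia, 2% hematocrit). Luciferase-reporter P. falciparum; decreased luminescence indicates inhibited growth, aimed at apicoplast-acting delayed death.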
NS1 function inh: blocks influenza NS1 protein function. Potency, µM (highest dose often 46.1 µM). 270,000 compounds, 0.4% hits; also: actives are rising curves; nearly all actives have a fitted effect of over 50% in size
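Read-out: OD600 growth recovery of NS1-expressing budding yeast. Cells grown overnight at 30C in -URA glucose medium, washed, resuspended and diluted 1:100 in 2% galactose assay medium, pH 6.0. Same strain lacking NS1 served as positive control.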
Cycloheximide cs: affects cycloheximide protein synthesis inhibition readout, counter-screen; cell reporter, cycloheximide protein synthesis inhibition counterscreen; max response, %; 300,000 compounds, 12% hits; in the data active = max response mostly above about 13%, no sharp cut-off; inactive = mostly below about 14%; also: read at 38.3 µM for the half of the compounds with a filed dose
Shiga toxin inh: Shiga toxin inhibition; Vero cells, Shiga toxin protein synthesis inhibition reporter; inhibition, % at 38.7 µM; 290,000 compounds, 9.2% hits; AID 2315; in the data active = inhibition mostly above about 28%, no sharp cut-off; inactive = mostly below about 43%
SARS PLpro yeast: inhibitors of SARS-CoV papain-like protease in yeast. S. cerevisiae expressing SARS-CoV PLpro, growth rescue. AID 485353. 330,000 compounds, 0.19% hits. Potency, µM (series often up to 32.9 µM), hits mostly activators; also: nearly all actives have a fitted effect of over 55% in size
Pf growth 48h: P. falciparum growth inhibition at 48 hours (one generation); P. falciparum luciferase growth in erythrocytes, 48 h; Potency, µM (doses to about 28.7 µM), usual class: inhibitors; 310,000 compounds, 5.9% hits; active = well fitted inhibition curve with a large enough effect; inconclusive = small, poorly fitted or top-dose-only effect, or another doubt; inactive = no such curve, though single readings can be large or run the other way
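A one-generation exposure of luciferase-tagged malaria parasites in RPMI 1640/Albumax erythrocyte culture, 37 C and 5% CO2. Inhibition is inferred from decreased luminescence after adding detection reagent.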
Each line names hits and unclear results; the compound was inactive in the other large screens. Unless noted, calls follow the shape of the full dose curve.

O=C1c2ccccc2NC(c2ccc(O)cc2)N1c1ccccc1 (configuration not stated)	Pf growth 96h inconclusive, Cycloheximide cs 36, Shiga toxin inh 58
Cc1ccc(C)c(N(C(=O)c2csnn2)C(C(=O)NC2CCCCC2)c2ccccn2)c1 (configuration not stated)	none
O=C(NCC1CCCO1)c1ccc(/C=N/O)nc1 (configuration not stated)	Pf growth 96h 14.7µM
CC(NC(=O)C12CC3CC(CC(O)(C3)C1)C2)c1ccccc1 (configuration not stated)	none
CCN(CC)CCn1c2c(c(SCC(=O)Nc3ccc(F)c(F)c3)nc1=O)CCC2	Pf growth 96h inconclusive, Pf growth 48h inconclusive (no result: NS1 function inh, Cycloheximide cs, Shiga toxin inh)
CCCC(=O)c1ccc(N2CCN(C(=O)OCC)CC2)c(F)c1	Pf growth 96h 9.28µM
COC(=O)c1ccc(NC(=O)c2cn(-c3ccccc3)nc2-c2ccncc2)cc1	Pf growth 96h inconclusive, Pf growth 48h 12µM
CCn1ccc(C(=O)Nc2ncc(C)s2)n1	Cycloheximide cs 27.7, Shiga toxin inh 56.9
O=C(CN1C(=O)C2C3C=CC(C3)C2C1=O)OCC(=O)c1ccc(Cl)cc1 (configuration not stated)	none
COCCn1c(SCC(=O)N2CCCC2)nnc1-c1ccoc1C	Pf growth 96h inconclusive, Shiga toxin inh 82
CN/N=C(\Cc1nc2ccccc2[nH]1)c1ccc([N+](=O)[O-])cc1	Pf growth 96h inconclusive, Cycloheximide cs 32, Shiga toxin inh 57, Pf growth 48h inconclusive
O=S(=O)(O)c1cc(S(=O)(=O)O)c2c(N=Nc3cccc4ccccc34)c(O)ccc2c1	none (no result: Pf growth 96h, Cycloheximide cs, Shiga toxin inh, SARS PLpro yeast, Pf growth 48h)
COc1ccc(C(=O)CSc2ccc(-c3ccccc3)nn2)cc1	Pf growth 96h inconclusive
COc1ccc(CNC(=O)C(c2ccco2)N(C(=O)c2snc(C(N)=O)c2N)c2cccc(OC)c2)cc1 (configuration not stated)	Pf growth 48h inconclusive
CCCOc1ccc(C2CC(=O)NC2=O)cc1 (configuration not stated)	none
COc1ccc(-n2ccnc2)cc1	none
COc1cc(C#N)c(NC(=O)CN2CCN(CCO)CC2)cc1OC	none
COc1ccc(-c2nnc3n2N=C(c2ccccc2OC)CS3)cc1OC	none (no result: Pf growth 96h, NS1 function inh, SARS PLpro yeast, Pf growth 48h)
CCn1cc(C(=O)O)c(=O)c2cnc(N3CCCC3)nc21	none (no result: NS1 function inh, Cycloheximide cs, Shiga toxin inh, SARS PLpro yeast)
CC#CC[N+](C)(C)CCCCCCCCCCCC	Pf growth 96h 0.59µM, Pf growth 48h 2.9µM
O=C(O)c1cccc(N2C(=O)c3cccc(Oc4ccc(Cl)cc4)c3C2=O)c1	Pf growth 96h inconclusive, Cycloheximide cs 18.6, SARS PLpro yeast inconclusive
COC(=O)[C@H](Cc1ccccc1)NC(=O)NCc1cccs1	none (no result: Pf growth 96h)
COC(=O)C1=C(c2cccc(C#N)c2)C[C@@H]2CC[C@H]1N2C(=O)NCc1cccc2ccccc12	Pf growth 96h inconclusive, Pf growth 48h 8.3µM (no result: NS1 function inh, Cycloheximide cs, Shiga toxin inh)
O=C(NCCc1nc2ccccc2[nH]1)c1ccc([N+](=O)[O-])cc1	none
COc1cccc(OCc2nnc(SC)n2C)c1	Cycloheximide cs 32
OC(CNCCc1ccccc1)c1ccccc1 (configuration not stated)	Pf growth 96h 5.9µM, Pf growth 48h 5.9µM
CN(C)S(=O)(=O)c1cc(NC(=O)CN2CCc3ccccc32)ccc1Cl	Cycloheximide cs 29.9, Pf growth 48h inconclusive (no result: NS1 function inh)
CCOc1ccc(C2C(C#N)=C(N)Oc3cc(C)n(CCN(C)C)c(=O)c32)cc1OCC (configuration not stated)	Pf growth 96h 11.7µM
CCCCc1ccc(NC(=S)Nc2ccc(Cl)c(S(=O)(=O)N(C)C)c2)cc1	Pf growth 96h inconclusive
COc1ccc(-n2nc(N)c(C(N)=O)n2)cc1	Cycloheximide cs 33 (no result: NS1 function inh)
Cc1noc(C)c1COC(=O)c1ccccc1NC(=O)Cc1ccccc1	Pf growth 96h inconclusive, Pf growth 48h inconclusive
Nc1ccc(OCCc2ccccc2)cc1	Pf growth 96h inconclusive, Cycloheximide cs 30.8, Shiga toxin inh 29.0, Pf growth 48h inconclusive
Cc1ccc(CNCC(O)(c2ccccc2)c2ccccc2)cc1	Pf growth 96h inconclusive, Cycloheximide cs 14.7, Pf growth 48h inconclusive
Cc1nn(-c2ccccc2)c(/N=C/c2ccc(O)cc2)c1-c1ccccc1	Cycloheximide cs 26.5
Cc1ccc(S(=O)(=O)CC(=O)N2CCN(c3cccc(C(F)(F)F)c3)CC2)cc1	none
CCn1ccnc1CN1CCCCC1C(=O)Nc1ccc(Oc2cccnc2)cc1 (configuration not stated)	Pf growth 48h inconclusive
Cc1cc[n+](-c2[nH]c(=O)sc2/C=N/N=C(\[O-])c2ccccc2)cc1C	Cycloheximide cs 39, Shiga toxin inh 74 (no result: NS1 function inh)
COc1cccc2c1OCC(C(=O)Nc1nccs1)=C2	Cycloheximide cs 41, Shiga toxin inh 108
N#Cc1ccsc1NC(=O)COC(=O)c1ccc2ccccc2c1	Cycloheximide cs 54, Shiga toxin inh active
CNC(=S)N(Cc1cccs1)Cc1cc2ccc(OC)cc2[nH]c1=O	Pf growth 96h inconclusive, Pf growth 48h inconclusive
Cc1ccccc1OCCn1c(=O)sc2ccccc21	Pf growth 48h 13.1µM
CC(=O)C1=NN(c2ccccc2)C(c2ccc3c(c2)OCO3)N1c1ccc(N2CCOCC2)cc1 (configuration not stated)	Pf growth 96h inconclusive, Pf growth 48h 15µM
CC(=O)c1ccc(OCC(=O)N2CCN(S(=O)(=O)c3ccc(Br)s3)CC2)cc1	Pf growth 96h inconclusive, Pf growth 48h inconclusive (no result: NS1 function inh, Cycloheximide cs, Shiga toxin inh)
O=C1c2ccccc2NC(c2ccccc2)N1/N=C/c1ccccc1 (configuration not stated)	none
N#Cc1ccc(-c2csc(NC(=O)/C=C/c3cccs3)n2)cc1	Pf growth 96h 10.4µM, Pf growth 48h inconclusive
O=C(Nc1ccc(Cl)cc1)Nc1cccc2nsnc12	Cycloheximide cs 64, Shiga toxin inh 114
Cc1cc(CN(C)C(=O)c2ccc3nc(Cc4ccccc4F)oc3c2)on1	Pf growth 96h inconclusive, Cycloheximide cs 46.0, Shiga toxin inh 75.1
COc1ccc(/C=C/C(=O)OCCC(C)C)cc1	Pf growth 96h 13.5µM, Cycloheximide cs 33.7, Shiga toxin inh 104.9 (no result: NS1 function inh, SARS PLpro yeast)
CC(=O)Nc1cccc(N2C(=O)CC(N3CCC(C(=O)N4CCCCC4)CC3)C2=O)c1 (configuration not stated)	none (no result: Pf growth 96h)
Cc1cccc(NC(=S)N(CCN(C)C)Cc2cccs2)c1	Pf growth 96h inconclusive (no result: NS1 function inh)
O=C(NC(=S)NCCO)c1cn(-c2ccccc2)nc1-c1ccccc1	Shiga toxin inh 49 (no result: NS1 function inh)
COc1ccc2[nH]cc(C(=O)CN3CCCC(C)C3)c2c1 (configuration not stated)	none
OC(c1ccc(F)cc1)C(c1ccccc1)N1CCOCC1 (configuration not stated)	Pf growth 96h 1.9µM (no result: SARS PLpro yeast)
O=C(C(=O)N1CCN(c2cccc(Cl)c2)CC1)c1c[nH]c2ccccc12	Pf growth 96h inconclusive (no result: NS1 function inh)
O=C1CCc2cc(S(=O)(=O)Nc3ccc(F)cc3)ccc2N1	none (no result: NS1 function inh, Cycloheximide cs, Shiga toxin inh)
NC(=O)Nc1ccc(C(=O)OCC(=O)Nc2ccc(Cl)cc2C(=O)c2ccccc2)cc1	none
Cc1ccccc1CN1CCCC(C(=O)Nc2ccccc2Oc2cccnc2)C1 (configuration not stated)	Pf growth 48h 2.62µM
